In PubChem BioAssay:
For part of these data: Entries with a potency or affinity are not part of this list. Calls of active or inactive are those of the source.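 The calls were made as follows, unless noted: active = fitted half-maximal concentration within the tested dose range, moderate curve steepness, a statistically real signal drop, and little compound fluorescence or tag-binding interference; inactive = the rest.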

How the values were obtained:
[1] = target: Cell division control protein 42 homolog (Homo sapiens) (UniProt P60953); assay: activated mutant Cdc42 GTP-binding inhibitors, dose response, biochemical, multiplex bead flow cytometry, Bodipy-FL-GTP (AID 1333)
Sequence of Cell division control protein 42 homolog (Homo sapiens) (P60953 whole entry, looked up): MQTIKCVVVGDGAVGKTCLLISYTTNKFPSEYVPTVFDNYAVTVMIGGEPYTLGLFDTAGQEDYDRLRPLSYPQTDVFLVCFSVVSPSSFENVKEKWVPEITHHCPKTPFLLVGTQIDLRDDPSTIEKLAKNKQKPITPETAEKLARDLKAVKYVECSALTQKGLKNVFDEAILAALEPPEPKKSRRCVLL

[2] = target: Cell division control protein 42 homolog (Homo sapiens) (UniProt P60953); assay: wildtype Cdc42 GTP-binding inhibitors, dose response, biochemical, multiplex bead flow cytometry, Bodipy-FL-GTP (AID 1334;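 active = fitted half-maximal concentration within the tested range, moderate curve steepness, significant signal drop, and little compound fluorescence or bead-linkage interference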); conditions: bead-based flow cytometry, Bodipy-FL-GTP binding to GST-Cdc42; at 100 µM (top of the series) unless noted
[3] = target: GTPase HRas (Homo sapiens) (UniProt P01112); assay: inhibitors of GTP binding to wildtype Ras, dose response, biochemical, multiplex bead flow cytometry (AID 1335;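 active = fitted half-maximal concentration within 10 nM to 100 µM, steepness 0.5 to 2, significant signal drop, low assay interference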); conditions: bead-based flow cytometry, Bodipy-GTP binding to GST-Ras; at 100 µM (top of the series) unless noted
Sequence of GTPase HRas (Homo sapiens) (P01112 whole entry, looked up): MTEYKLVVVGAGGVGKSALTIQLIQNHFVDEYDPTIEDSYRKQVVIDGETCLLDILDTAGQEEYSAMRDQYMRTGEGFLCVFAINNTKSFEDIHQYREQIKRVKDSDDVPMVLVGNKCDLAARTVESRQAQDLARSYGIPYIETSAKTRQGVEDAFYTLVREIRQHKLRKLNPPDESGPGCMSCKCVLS

[4] = system: Ras-related protein Rab-7a (dog), GTP binding; assay: Rab7 GTP binding inhibitors, potency, dose response, biochemical, wildtype, multiplex bead flow cytometry (AID 1336; call rule not given here)
[5] = target: Ras-related C3 botulinum toxin substrate 1 (Homo sapiens) (UniProt P63000); assay: wildtype Rac1 GTP binding inhibitors, dose response, biochemical, multiplex bead flow cytometry (AID 1340;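 active = dose curve with midpoint inside tested range, moderate steepness, plateau gap beyond fit error, low compound glow and bead-link interference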); conditions: GST-Rac1 beads, Bodipy-FL-GTP binding; at 100 µM (top of the series) unless noted
[6] = target: GTPase HRas (Homo sapiens) (UniProt P01112); assay: activated Ras mutant GTP binding inhibitors, dose response, biochemical, multiplex bead flow cytometry (AID 1341;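 active = dose-response curve with midpoint inside the tested range, moderate steepness, significant amplitude and little compound fluorescence or bead-attachment interference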;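 also: GST-tagged constitutively activated Ras mutant immobilized on beads and multiplexed with other GTPases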)
[7] = RPL19A-GFP modulators, yeast TOR pathway, confirmation, cell-based, S. cerevisiae, flow cytometry, cherry picks, mother/daughter gates (AID 2270;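 active = GFP response below 50% of the DMSO control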); conditions: S. cerevisiae RPL19A-GFP strain, 3 h, at 10 µM, stronger effect = lower value, 100 = same GFP as DMSO wells
[8] = LAP4-GFP expression modulators in yeast, confirmation, cell-based, cherry picks, flow cytometry, mother/daughter gates (AID 2271;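 active = GFP response above 150% of the DMSO control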;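 also: ratio of sample to DMSO plate mean so 100% equals DMSO level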); conditions: S. cerevisiae LAP4-GFP strain, 3 h, at 10 µM, stronger effect = higher value, 100 means same as DMSO control
[9] = modulators of MEP2-GFP levels in yeast, confirmation, S. cerevisiae, flow cytometry GFP, cherry picks (AID 2272;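 active = GFP response above 150% of the DMSO control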;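 also: ratio of well signal to plate DMSO mean so 100% equals DMSO level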); conditions: S. cerevisiae MEP2-GFP strain, 3 h, at 10 µM, stronger effect = higher value
[10] = AGP1-GFP expression modulators, hit retest, confirmation, cell-based, flow cytometry, S. cerevisiae, cherry picks (AID 2273;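 active = GFP response above 150% of the DMSO level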;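 also: median GFP channel fluorescence over the whole cell population gate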); conditions: S. cerevisiae AGP1-GFP strain, 3 h, at 10 µM
[11] = modulators of CIT2-GFP expression in yeast, confirmation, S. cerevisiae, GFP fusion, cherry picks, mother/daughter gates (AID 2274;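 active = GFP response above 150% of the DMSO level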); conditions: S. cerevisiae CIT2-GFP strain, flow cytometry, 3 h, at 10 µM, stronger effect = higher value
[12] = measured here: daughter cell gate
[13] = measured here: mother cell gate
[14] = measured here: daughter cell gate response
[15] = measured here: mother cell gate response

SMILES | outcome [1] | fluorescence, percent of control (lower = inhibition) [2] [%] | GTP binding, percent of control [3] [%] | outcome [4] | GTP binding signal, raw median fluorescence (lower = inhibition) (MCF (arbitrary fluorescence units)) [5] | outcome [6] | GFP response vs DMSO [7] | GFP response vs DMSO [7, 12] [%] | GFP response vs DMSO [7, 13] [%] | GFP response relative to DMSO [8] | GFP response relative to DMSO [8, 14] [%] | GFP response relative to DMSO [8, 15] [%] | GFP response vs DMSO [9] | GFP response, % of DMSO [10] | GFP response, % of DMSO [11] | GFP response, % of DMSO [11, 12] [%] | GFP response, % of DMSO [11, 13] [%]
CCOc1nnc(C)c2c(C)n(-c3cccc(OC)c3)nc12 | inactive | 55.9 | 67.2 | inactive | 194 | inactive | 104% (inactive) | 102 | 106 | 98.7% (inactive) | 98.7 | 100 | 102% (inactive) | 99.8% (inactive) | 108% (inactive) | 105 | 109
CCCCCCCCCCCCCCCC(=O)Nc1cccc(C#CC(=O)c2ccc([N+](=O)[O-])cc2)c1 | inactive | 66 | 186 | inactive | 134 | inactive | – | – | – | – | – | – | – | – | – | – | –
CS(=O)(=O)N1N=C(c2ccccc2)CC1c1ccc2c(c1)OCO2 (centres undefined) | inactive | 112 | 120 | inactive | 247 | inactive | 136% (inactive) | 137 | 135 | 449% (active) | 466 | 439 | 1140% (active) | 204% (active) | 436% (active) | 437 | 413
CC(C)(C)C(=O)/C=c1\s/c(=C\c2ccc(-c3ccc([N+](=O)[O-])cc3)o2)c(=O)n1CC(=O)NC(N)=O | inactive | 99.6 | 141 | inactive | 256 | inactive | 101% (inactive) | 101 | 101 | 102% (inactive) | 99.7 | 103 | 112% (inactive) | 101% (inactive) | 99.7% (inactive) | 100 | 98.7
O=C(O)c1ccccc1NCc1ccccc1Cl | inactive | 65.3 | 88.6 | inactive | – | inactive | – | – | – | – | – | – | – | – | – | – | –
O=C(O)c1ccc(COc2ccccc2Cl)o1 | inactive | 73.5 | 96.7 | inactive | – | inactive | – | – | – | – | – | – | – | – | – | – | –
Cc1cc(NCc2ccccn2)n2c(nc3ccccc32)c1C#N | inactive | 42.7 | 87.9 | inactive | 192 | inactive | – | – | – | – | – | – | – | – | – | – | –
O=C(Nc1nc(-c2ccc(S(=O)(=O)N3CCCC3)cc2)cs1)c1ccco1 | inactive | 49.8 | 118 | inactive | – | inactive | – | – | – | – | – | – | – | – | – | – | –
O=C(Nc1cccc(Cl)c1)N1CCN(c2ncccn2)CC1 | inactive | 47.5 | 60.6 | inactive | 201 | inactive | – | – | – | – | – | – | – | – | – | – | –
